# An excerpt weighted towards active compounds, which were near 0.81% of everything screened.
# COUP-TFII inh = NR2F2 transcriptional activity inhibitors, primary screen, cell-based, luciferase reporter, HEK293T, luminescence; COUP transcription factor 2 (Homo sapiens), P24468; HEK293T NGFI-A luciferase reporter; inhibition, % at 8.6 µM; 0.7% of 370,000 active; AID 686940, 2013;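 active = inhibition above a per-plate cutoff, mean inhibition of test wells between control levels plus 3 SD, cut at about 38% in these data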;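 note: cells cotransfected with COUP-TFII expression vector driving the NGFI-A reporter; 0% = median of COUP-TF2 test wells and 100% = reporter-only cells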
# NCOA2 inhibitor = inhibition of GAL4-SRC2 driven luciferase reporter, primary screen, SRC2 inhibitor project, cell-based, luminescence; Nuclear receptor coactivator 2 (Homo sapiens), Q15596; HEK293 GAL4-SRC2 luciferase reporter; inhibition, % at 9 µM; 0.17% of 370,000 active; AID 651957, 2012;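 active = inhibition above the mean inhibition of all tested compounds plus 3 SD, set per campaign, cut at about 52% in these data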;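 note: 0% = DMSO treated cells and 100% = cells given Gossypol at 36 µM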
# NR5A2 inv ag = LRH-1 (NR5A2) inverse agonists, primary screen, cell-based, luminescence, HEK293T, StAR-luciferase reporter | Nuclear receptor subfamily 5 group A member 2 (Homo sapiens), O00482 | LRH-1 transfected, 24 h | 0.13% of 360,000 active | inhibition, % at 3.6 µM | AID 602396, 2012;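 active = inhibition above the mean inhibition of all tested compounds plus 3 SD, cut at about 73% in these data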;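 note: 0% = DMSO wells and 100% = reporter-only cells lacking LRH-1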
# NCOA1 inh = SRC1 coactivator transcriptional activity inhibitors, primary screen, cell-based, luminescence. Nuclear receptor coactivator 1 (Homo sapiens), Q15788. HEK293 GAL4-SRC1 luciferase reporter. inhibition, % at 3.6 µM. 0.12% of 360,000 active;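 active = inhibition above the campaign mean plus 3 SD, with each screening campaign given its own cutoff, cut at about 60% in these data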;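 note: 0% = DMSO treated cells and 100% = gossypol at 36 µM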
# SRC3 inh = SRC3 coactivator transcriptional activity inhibitors, primary screen, cell-based, luminescence; HEK293 GAL4-SRC3 luciferase reporter; inhibition, % at 3.6 µM; 0.17% of 360,000 active; AID 588352, 2011;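 active = inhibition above a per-campaign cutoff, the mean of all compounds plus 3 SD, cut at about 60% in these data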;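 note: 0% = DMSO-treated cells and 100% = gossypol-treated cells at 36 µM; higher means less SRC3-driven luciferase light from the GAL4 reporter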
# Target sequence (Q9Y6Q9 whole entry, looked up, the tested form may be a part): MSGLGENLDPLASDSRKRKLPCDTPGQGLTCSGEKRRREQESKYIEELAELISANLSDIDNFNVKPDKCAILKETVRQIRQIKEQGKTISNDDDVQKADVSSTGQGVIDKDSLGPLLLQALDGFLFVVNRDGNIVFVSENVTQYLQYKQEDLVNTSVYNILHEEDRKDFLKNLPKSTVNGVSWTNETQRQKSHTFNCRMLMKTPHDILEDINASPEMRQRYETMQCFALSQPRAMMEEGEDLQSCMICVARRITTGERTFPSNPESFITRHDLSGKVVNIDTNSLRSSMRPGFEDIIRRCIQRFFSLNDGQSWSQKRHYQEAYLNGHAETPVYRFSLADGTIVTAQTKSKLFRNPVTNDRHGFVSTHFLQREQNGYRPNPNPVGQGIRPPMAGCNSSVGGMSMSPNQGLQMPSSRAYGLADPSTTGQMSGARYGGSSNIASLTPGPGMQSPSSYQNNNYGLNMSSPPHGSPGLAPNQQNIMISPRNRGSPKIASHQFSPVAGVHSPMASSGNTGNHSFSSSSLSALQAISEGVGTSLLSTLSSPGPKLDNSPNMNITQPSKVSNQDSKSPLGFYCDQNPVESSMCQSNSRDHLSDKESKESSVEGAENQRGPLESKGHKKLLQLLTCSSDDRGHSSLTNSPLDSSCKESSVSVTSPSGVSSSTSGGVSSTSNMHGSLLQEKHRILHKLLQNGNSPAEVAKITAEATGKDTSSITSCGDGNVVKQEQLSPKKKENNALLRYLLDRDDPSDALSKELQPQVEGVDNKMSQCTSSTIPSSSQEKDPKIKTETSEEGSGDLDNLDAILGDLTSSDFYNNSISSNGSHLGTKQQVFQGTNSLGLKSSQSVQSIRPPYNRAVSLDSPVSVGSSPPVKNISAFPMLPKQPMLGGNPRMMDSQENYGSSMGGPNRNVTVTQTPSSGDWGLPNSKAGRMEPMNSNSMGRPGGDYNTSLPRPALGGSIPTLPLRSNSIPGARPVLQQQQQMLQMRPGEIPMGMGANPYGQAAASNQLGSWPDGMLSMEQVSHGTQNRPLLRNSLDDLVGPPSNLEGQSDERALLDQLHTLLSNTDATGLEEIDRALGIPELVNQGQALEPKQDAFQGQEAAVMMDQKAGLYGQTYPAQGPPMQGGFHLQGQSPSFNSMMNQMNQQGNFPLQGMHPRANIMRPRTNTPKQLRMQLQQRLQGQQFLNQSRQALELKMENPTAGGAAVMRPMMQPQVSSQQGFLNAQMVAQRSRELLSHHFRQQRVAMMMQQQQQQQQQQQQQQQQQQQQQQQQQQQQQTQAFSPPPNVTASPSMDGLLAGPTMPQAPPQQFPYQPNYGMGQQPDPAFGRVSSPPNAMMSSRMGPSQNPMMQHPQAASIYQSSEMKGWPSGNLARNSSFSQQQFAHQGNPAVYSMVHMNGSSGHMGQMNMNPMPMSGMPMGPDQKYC
# VP16 Luc counter = Gal4-VP16 luciferase reporter inhibitors, counter-screen for COUP-TFII antagonist project, cell-based, luminescence, HEK293; 25% of 2,500 active; inhibition, % at 8.5 µM; shares compounds with COUP-TFII inh; in the data active = inhibition above about 13%
# COUP-TFII conf = NR2F2 transcriptional activity inhibitors, confirmation, cell-based, luciferase reporter, HEK293, triplicate; 45% of 2,500 active; inhibition, % at 8.5 µM; HEK293 NGFI-A luciferase reporter, luminescence; shares compounds with COUP-TFII inh; AID 687008, 2013;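 active = mean inhibition over three repeats above a set limit taken from the earlier primary screen, cut at about 38% in these data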;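 note: 100% = cells given the luciferase reporter alone without the COUP-TF2 vector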
# * hit, by the source's call; / = no result shown; ! = not confirmed by another sample.
SMILES,COUP-TFII inh,NCOA2 inhibitor,NR5A2 inv ag,NCOA1 inh,SRC3 inh,VP16 Luc counter,COUP-TFII conf
Oc1c(Br)cc(Br)cc1C=Nc1ccc2[nH]ncc2c1,18,-18,9,15,5,/,/
Cc1nn(C)cc1CNC(=O)c1cc2n(n1)C(C(F)(F)F)CC(c1cccs1)N2 (centres undefined),29,-8,15,1,13,/,/
CCN(CC(=O)NCCc1ccc(S(N)(=O)=O)cc1)Cc1nc2ccccc2c(=O)[nH]1,1,-2,10,3,2,/,/
COc1cc(C(C2C(=O)CC(C)(C)CC2=O)C2C(=O)CC(C)(C)CC2=O)ccc1OC(C)=O,-8,16,8,5,7,/,/
O=C(COc1ccccc1F)N1CCCc2ccccc21,15,1,-5,7,3,/,/
N/C(=N\OC(=O)c1ccc2ccccc2c1)c1ccncc1,-48,-56,-181,-126,-116,/,/
Cc1ccc2oc(-c3cccc(NC(=S)NC(=O)/C=C/c4ccco4)c3)nc2c1,47*,-7,17,-22,4,-31,-13
Clc1ccc2nnnc(-c3ccccc3)c2c1,-12,20,-13,11,39,/,/
CCCN(CCC)C1=CC(=[N+]2CCCC2)CC(C)(C)C1,53*,39,72,61*,55,11,43*
COCCOCC(=O)Nc1ccc(S(=O)(=O)Nc2cc(C)nc(C)n2)cc1,-4,10,-8,3,6,/,/
CCCOc1ccc(C(=O)Nc2ccc(S(=O)(=O)NC3=NCCCCC3)cc2)cc1,43*,3,31,-1,-4,-3,10
CC(=O)N1c2ccc(S(=O)(=O)N3CCCC(C(=O)Nc4ccc(F)cc4)C3)cc2CC1C (centres undefined),46*,23,22,7,10,3,22
c1ccc(CNc2ncnc3scc(-c4cccs4)c23)nc1,60*,4,2,11,31,-1,31
O=C(Nc1ccncc1)c1ccc(Cl)c(S(=O)(=O)N2CCc3ccccc32)c1,73*,18,40,27,28,2,60*
O=S(=O)(NCc1ccncc1)c1ccc(Br)s1,63*,20,28,33,23,7,54*
CCCCn1c2c(c(=N)c3c1CCC3)CCC2,47*,16,45,30,28,11,39*
Cc1ccc(S(=O)(=O)NC(C)(C)CSc2nnc(N)s2)cc1,8,-48,-7,4,-11,/,/
CCSc1nc2ccccc2n1C(=O)/C=C/c1ccc(OC)c(OC)c1,58*,32,-4,-5,24,13,67*
Cc1ccnc(NC(=O)Cc2ccc([N+](=O)[O-])cc2)c1,3,-17,-11,-20,-2,/,/
O=C(NC1CCSc2ccccc21)c1cccc(Br)c1 (centres undefined),-3,-21,-25,-6,-12,/,/
CCC1CCCCN1S(=O)(=O)c1ccc(NC(=O)c2ccncc2)cc1 (centres undefined),61*,39,33,20,12,7,57*
Cc1csc(CNc2ncnc3ccc(-c4ccoc4)cc23)c1,40*,32,18,56,53,8,32
COC(=O)c1ccc2nc(Nc3nc4ccc(F)cc4s3)sc2c1,52*,7,1,26,33,-10,58*
CN(C(=O)Cn1cc(C#N)c2ccccc21)c1ccccc1,2,15,12,-9,1,/,/
COCCC1CCCCN1C(=O)c1cc(COc2ccc(-n3cncn3)cc2)on1 (centres undefined),44*,23,31,12,28,1,41*
SMILES,COUP-TFII inh,NCOA2 inhibitor,NR5A2 inv ag,NCOA1 inh,SRC3 inh,VP16 Luc counter,COUP-TFII conf
O=C(C1CCC(CNS(=O)(=O)c2cccs2)CC1)N1CCN(c2ccc(Cl)cc2)CC1 (centres undefined),60*,14,5,31,45,4,59*
COc1ccc(/C=N/OCC(=O)NC(c2ccccc2)c2ccccc2)cc1OC,61*,12,57,15,15,-6,62*
COc1ccc(CN(C)C(=O)c2ccc(OCC(=O)Nc3cccc(C(F)(F)F)c3)c(OC)c2)cc1,64*,31,37,31,39,-2,48*
Cc1ccc(NC(=O)C2CCN(S(=O)(=O)c3ccc4c(c3)CC(C)N4C(=O)C3CCC3)CC2)nc1 (centres undefined),45*,-20,18,23,-5,-1,27
COc1ccc(NC(=O)CN(C)C(=O)c2cc(-c3ccccc3)nc3ccccc23)cc1,4,2,17,-18,3,/,/
O=C(O)c1ccccc1C(=O)Nc1ccc(Oc2cccc3ccccc23)cc1,100*,89*,62,56,71*,46*,34
CC(C)Cc1nnc(NC(=O)CC(=O)Nc2ccccc2C(=O)O)s1,-5,-7,2,-5,11,/,/
O=C(Nc1ccccc1)c1cc(C2CCCN(C(=O)c3ccccc3)C2)on1 (centres undefined),-12,-27,-2,-27,-51,/,/
O=C(Nc1ccc(Cl)c(C(F)(F)F)c1)c1ccncc1,9,-1,0,-8,10,/,/
CCN(CC)S(=O)(=O)c1cccc(NC(=O)C(=O)c2c(-c3ccccc3)cc3ccccn23)c1,26,-3,-2,-20,8,/,/
COc1ccc(CNC(=O)CCCCCNC(=O)N2CCn3c2nc2ccccc23)cc1,13,4,-4,1,15,/,/
CCCC(=O)N1CCCC(c2cc(C(=O)Nc3ccccc3)no2)C1 (centres undefined),44*,22,29,28,30,-67,34
O=S(=O)(NCc1ccncc1)c1ccc(F)c(F)c1,32,25,6,15,28,/,/
O=C(CNC(=O)c1cccs1)c1ccc(F)cc1,-49,-14,-116,-110,-63,/,/
COc1cc(C(=O)Nc2cc(Cl)ccc2-n2cncn2)ccc1OC(F)F,7,19,23,-2,7,/,/
COc1ccc2c(/C=C/c3cc[n+](C)cc3)c[nH]c2c1,38*,17,42,13,30,7,39*
COc1ccc(CCNc2ncnc3sccc23)cc1OC,74*,25,36,13,34,10,77*
